Results on 6 compounds are retold here after PubChem BioAssay (NCI).

Among the test systems are SR leukemia; RPMI-8226 leukemia; OVCAR-8 ovarian; OVCAR-5 ovarian; OVCAR-4 ovarian; SK-OV-3 ovarian; IGROV1 ovarian; OVCAR-3 ovarian; HS 578T breast; NCI/ADR-RES ovarian; T-47D breast; BT-549 breast; MDA-MB-435 melanoma; SW-620 colon; MCF7 breast; HCT-116 colon; HCC-2998 colon; KM12 colon; MDA-MB-468 breast.
What all share (assay): NCI-60 one-dose screen, 48 h (100 = growth as untreated, 0 = no growth, -100 = all killed)
Details in all cases: 10 µM unless noted

Molecules are shown by their SMILES. About 83,000 compounds went through this panel and 20% of them were active in at least one assay; those are over-represented in the sample as a whole.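 A percent growth of 40 corresponds to 60% growth inhibition; 0 means no net growth; -100 means all cells died. Active threshold: below 10.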 Values without a mark were called inactive. Active and inactive are the calls of the source.

As to `CC(C)C(C(=O)O)n1c(O)c(/C=C2/C=c3cc4c(cc3=NC2=O)OCO4)sc1=S` (centres undefined), the growth was 90.5% with SR leukemia; 109% in the experiment on RPMI-8226 leukemia; 105% in the experiment with OVCAR-8 ovarian; 110% in the experiment with OVCAR-5 ovarian; 108% in the experiment on OVCAR-4 ovarian; 129% in the experiment on SK-OV-3 ovarian. Moreover, the growth in the experiment with IGROV1 ovarian is 109%; in the experiment on OVCAR-3 ovarian, 107%; in the experiment on HS 578T breast, 99.8%; in the experiment with NCI/ADR-RES ovarian it was 98.2%; in the experiment on T-47D breast, 103%; in the experiment on BT-549 breast it was 111%. For the same compound, the growth in the experiment on MDA-MB-435 melanoma is 107%; in the experiment with SW-620 colon, 108%; in the experiment with MCF7 breast, 90.4%; in the experiment on HCT-116 colon it was 108%; in the experiment on HCC-2998 colon it was 110%; in the experiment on KM12 colon it was 103%. Besides, the growth in the experiment with MDA-MB-468 breast was 101%.
Regarding `C=C1CCC2C3(C)COC(c4ccc(F)cc4)OC3CCC2(C)C1CC(O)C1=CCOC1=O` (centres undefined), the growth in the experiment on SR leukemia was 21.6%; with RPMI-8226 leukemia it was 21.9%; in the experiment on OVCAR-8 ovarian, -2.76% (active); in the experiment on OVCAR-5 ovarian it was 51%; in the experiment with OVCAR-4 ovarian it was 53.8%; with SK-OV-3 ovarian, 98%. The growth with IGROV1 ovarian is 36.5%; with OVCAR-3 ovarian, 63.4%; in the experiment with HS 578T breast, 71%; in the experiment with NCI/ADR-RES ovarian, 0.657% (active); in the experiment with T-47D breast, 31.6%; with BT-549 breast it was -31.9% (active). In addition, the growth in the experiment on MDA-MB-435 melanoma was 29.6%; in the experiment on SW-620 colon it was 2.53% (active); in the experiment with MCF7 breast, 12.3%; in the experiment on HCT-116 colon, -50.2% (active); in the experiment on HCC-2998 colon, 24.3%; with KM12 colon, 49.7%. The growth with MDA-MB-468 breast is 18.8%.
Take `COc1ccc2[nH]cc(-c3cc(N)n4nc(-c5cn(C)c6ccccc56)cc4n3)c2c1`: the growth in the experiment on SR leukemia is 9.5% (active); in the experiment with RPMI-8226 leukemia, -18% (active); in the experiment with OVCAR-8 ovarian, -95.6% (active); with OVCAR-5 ovarian it was -85.9% (active); with OVCAR-4 ovarian, -58.3% (active); in the experiment on SK-OV-3 ovarian, -84% (active). Also, the growth is -64.2% (active) in the experiment on IGROV1 ovarian; -43% (active) in the experiment on OVCAR-3 ovarian; -7.76% (active) in the experiment on HS 578T breast; -45.3% (active) in the experiment with NCI/ADR-RES ovarian; -73.3% (active) with T-47D breast; -75.2% (active) with BT-549 breast. For the same compound, the growth in the experiment on MDA-MB-435 melanoma is -81% (active); with SW-620 colon it was -46.1% (active); with MCF7 breast, -82.2% (active); with HCT-116 colon, -85.9% (active); with HCC-2998 colon, -81.3% (active); in the experiment with KM12 colon it was -69.9% (active). Besides, the growth with MDA-MB-468 breast was -80.1% (active).
For the compound `Cc1ccc(C(=O)CSc2nc3ccc(F)cc3c(=O)n2-c2ccc(Cl)cc2)cc1`, the growth was 93.9% in the experiment with SR leukemia; 93.9% in the experiment on RPMI-8226 leukemia; 37.8% in the experiment on OVCAR-8 ovarian; 76.2% in the experiment with OVCAR-5 ovarian; 31% in the experiment on OVCAR-4 ovarian; 46% in the experiment on SK-OV-3 ovarian. In addition, the growth in the experiment on IGROV1 ovarian is 82.7%; with OVCAR-3 ovarian, 82.4%; in the experiment on HS 578T breast, -18.9% (active); in the experiment with NCI/ADR-RES ovarian, 28.3%; with T-47D breast, 96.5%; in the experiment with BT-549 breast, 1.44% (active). The growth is 76.1% in the experiment with MDA-MB-435 melanoma; 75% in the experiment with SW-620 colon; 65.2% with MCF7 breast; 24.4% with HCT-116 colon; 81.3% in the experiment with HCC-2998 colon; 96.3% in the experiment with KM12 colon. The growth with MDA-MB-468 breast was 44.7%.
With `CN(C)CCCNC(=O)c1cc(NC(=O)c2cc(NC(=O)c3ccc(/C=C/c4ccccc4)cc3)cn2C)cn1C`, the growth in the experiment with SR leukemia was -30.3% (active); in the experiment on RPMI-8226 leukemia, -0.0203% (active); in the experiment on OVCAR-8 ovarian, 35.7%; in the experiment on OVCAR-5 ovarian, 105%; with OVCAR-4 ovarian, 58.4%; in the experiment on SK-OV-3 ovarian, 88.7%. In addition, the growth with IGROV1 ovarian is 78.3%; in the experiment on OVCAR-3 ovarian, 51.6%; in the experiment with HS 578T breast, 94.6%; in the experiment with NCI/ADR-RES ovarian it was 91.6%; in the experiment on T-47D breast, 54.5%; in the experiment with BT-549 breast it was 69.2%. For the same compound, the growth in the experiment with MDA-MB-435 melanoma is 58.6%; with SW-620 colon, 7.42% (active); with MCF7 breast, -85.9% (active); in the experiment on HCT-116 colon, 0.824% (active); in the experiment on HCC-2998 colon, 42.3%; in the experiment with KM12 colon, -16.5% (active). Also, the growth with MDA-MB-468 breast is 37.4%.
As for `COC(=O)C[C@](O)(CCCC(C)(C)O)C(=O)O[C@H]1C(OC)=C[C@@]23CCCN2CCc2cc4c(cc2[C@@H]13)OCO4`, the growth with SR leukemia was -25% (active); in the experiment on RPMI-8226 leukemia, -18.1% (active); in the experiment with OVCAR-8 ovarian it was -34.8% (active); in the experiment with OVCAR-5 ovarian it was -14.5% (active); in the experiment with OVCAR-4 ovarian it was -13.9% (active); with SK-OV-3 ovarian, 2% (active). Also, the growth in the experiment on IGROV1 ovarian was -15.7% (active); in the experiment on OVCAR-3 ovarian it was -28.5% (active); in the experiment with HS 578T breast it was -26% (active); in the experiment with NCI/ADR-RES ovarian it was 96.3%; with T-47D breast it was -7.62% (active); in the experiment with BT-549 breast, -29.9% (active). Besides, the growth in the experiment with MDA-MB-435 melanoma is -26.8% (active); in the experiment with SW-620 colon, -22.2% (active); with MCF7 breast, -17.7% (active); with HCT-116 colon, -29.4% (active); in the experiment with HCC-2998 colon, -61.3% (active); with KM12 colon, -15.6% (active). Also, in the experiment on MDA-MB-468 breast, the growth was -36.6% (active).
